Only some compounds are listed: those with a hit (about 2.4% of all), similar ones and a draw of the others.
D2 ag-1: activates the human D2 dopamine receptor; P14416; DiscoveRx PathHunter D2 beta-arrestin, luminescence, 90 min; 100% = 57 uM dopamine signal; activation, % (concentration not given with the values); 360,000 compounds, 0.084% hits; AID 624465; in the data active = activation above about 40%
Target sequence (P14416 whole entry, looked up): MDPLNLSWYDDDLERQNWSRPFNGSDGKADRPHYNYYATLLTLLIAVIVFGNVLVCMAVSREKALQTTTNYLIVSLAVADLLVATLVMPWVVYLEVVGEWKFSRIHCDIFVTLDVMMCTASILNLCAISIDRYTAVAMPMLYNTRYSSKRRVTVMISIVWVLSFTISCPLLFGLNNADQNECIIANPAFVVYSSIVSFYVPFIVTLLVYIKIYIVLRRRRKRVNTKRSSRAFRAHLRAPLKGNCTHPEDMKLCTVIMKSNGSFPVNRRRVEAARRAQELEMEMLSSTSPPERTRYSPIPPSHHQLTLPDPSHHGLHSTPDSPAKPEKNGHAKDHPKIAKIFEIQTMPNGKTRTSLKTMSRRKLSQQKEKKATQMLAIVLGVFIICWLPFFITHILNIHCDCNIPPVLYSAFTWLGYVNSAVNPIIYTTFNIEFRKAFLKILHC
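Agonist mode: compounds alone added to overnight-plated D2 PathHunter cells for 90 min at 37 C, with 57 uM final dopamine (EC100) defining full response. Beta-arrestin recruitment detected by chemiluminescent reagent, read after 1 h at ambient temperature.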
D2 antagonist: D2 dopamine receptor (human) antagonism; HEK293 TREx D2 cells, calcium flux, dopamine EC80; inhibition, % at 10 µM; 340,000 compounds, 2% hits; in the data active = inhibition above about 30%; inactive = below that, where a call was filed; also: 0% is about no effect
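Calcium mobilization kinetics were recorded at 1 s intervals in tetracycline-induced HEK293 T-REx D2 cells, first for 180 s after compound addition and then 180 s after EC80 dopamine.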
D2 PAM-1: positive allosteric modulators of human D2 dopamine receptor | P14416 | potentiation, % (test concentration not listed) | AID 624464 | 360,000 compounds, 0.23% hits | DiscoveRx D2 beta-arrestin cells, luminescence, 90 min; 100% = 57 uM dopamine signal; in the data active = potentiation above about 50%
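PathHunter D2 cells, attached overnight at 37 deg C, received compound in DMSO plus dopamine at EC20 (50 nM final) for 90 min at 37 deg C. Beta-arrestin recruitment was read as luminescence after 1 h with detection reagent at ambient temperature.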
D2 PAM-2: positively modulates the human D2 dopamine receptor allosterically; P14416; HEK293 T-REx D2, calcium flux, EC20 dopamine potentiation; potentiation, % at 10 µM; 340,000 compounds, 0.34% hits; AID 485347;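 active = potentiation over 3 SD above the plate norm, cut at about 30% in these data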; also: 0% is about no effect
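Tetracycline-induced HEK293 T-REx cells force-coupled to calcium signalling expressed D2; compounds were pin-added after a 10 s baseline, read kinetically 180 s, then an EC20 dopamine challenge followed with a further 180 s calcium read.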
D2 ag-2: D2 dopamine receptor (human) agonism; P14416; HEK293 T-REx D2 cells, calcium flux agonist mode; activation, % at 2 µM; 340,000 compounds, 0.53% hits; AID 485358;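 active = activation over 3 SD above normal in the single-dose calcium agonist read, cut at about 30% in these data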; also: 0% is about no effect
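Agonism scored from kinetic calcium signal (1 read/sec, 180 s) following compound pin transfer, after a 10 s baseline. Cells: HEK293 Trex line expressing inducible D2 receptor coupled to calcium, dye-loaded after overnight culture at 30 C.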
Active calls of the source: *; ? = inconclusive; / = not tested or not shown.

SMILES	D2 ag-1	D2 antagonist	D2 PAM-1	D2 PAM-2	D2 ag-2
Cc1c(Br)c([N+](=O)[O-])nn1CC(=O)N1CCCc2ccccc21	-4	11	-11	34*	0
S=C(NCCc1ccccc1)N1CCc2ccccc2C1	-2	41*	-13	-11	-1
Cc1ccc(-n2nc(C)c3c(C(=O)Nc4ccc(Br)c(C)c4)cc(C)nc32)cc1	/	/	/	4	1
COc1cc(OC)cc(C(=O)NC(=S)N2CCCCC2c2cccnc2)c1 (centres undefined)	-2	41*	-12	5	-1
CC(=O)c1ccc(N2CCN(CC(O)COC(c3ccccc3)c3ccccc3)CC2)cc1 (centres undefined)	-1	-17	-12	37*	-1
O=c1onc(-c2ccccc2Cl)n1-c1ccccc1Cl	40*	/	58*	/	/
CCn1c(=O)c(C(=O)NNC(=O)c2ccccc2F)c(O)c2ccccc21	3	21	-5	-9	48*
CC1=Nc2cccc3cccc(c23)N1	7	-1	56*	14	0
COc1ccccc1C1CCN(Cc2ccc(Cl)cc2Cl)CC1	3	24	-36	1	1
COc1ccc(N(CC(=O)Nc2c(C)n(C)n(-c3ccccc3)c2=O)S(=O)(=O)c2ccc(C)cc2)cc1OC	-2	35*	-2	8	2
Cc1c(C#N)c(N)c(C(=O)c2ccccc2)n1Cc1ccccc1	-4	16	-15	-5	0
Cc1c(C(=O)Nc2ccc(S(=O)(=O)Nc3ncccn3)cc2)oc2ccccc12	0	46*	-3	22	0
COC(=O)CN1C(=O)COc2ccc(S(=O)(=O)N3CCOCC3)cc21	-1	46*	0	6	1
CCc1ccc(NC(=O)CSC2=Nc3ccccc3C3=NC(CCC(=O)NCc4cccs4)C(=O)N23)cc1 (centres undefined)	/	/	/	-14	0
CC1(C(=O)NC(=S)NNC(=O)c2ccncc2)CCCCC1	-14	34*	-28	-3	10
O=C(Nc1cccnc1)c1ccc2snnc2c1	2	35*	-13	6	-1
COc1cccc(C(=O)NCc2cn3ccccc3n2)c1	/	/	/	4	0
CCOC(=O)[C@H]1[C@H]2COc3ccc(Br)cc3[C@@H]2N2C(=O)CN(Cc3ccc(Cl)cc3)C(=O)[C@@]12C	-4	/	-1	/	/
CC(C)Cc1ccc(C(C)C(=O)Nc2cccnc2)cc1 (centres undefined)	-7	22	-6	-16	12
COc1ccc(CCNC(=O)c2[nH]c(C)c(C(C)=O)c2C)cc1OC	0	38*	-14	1	-1
COCCNC(=O)c1c(NC(=O)Cc2coc3cc(C)ccc23)sc2c1CCCC2	/	/	/	-1	-1
COc1ccccc1/C=N/NC(=O)c1ccc(Br)cc1	-1	72*	-15	-13	-1
CCOC(=O)c1cnc(-n2nc(C)cc2C)nc1Nc1ccccc1OC	/	6	/	9	0
Cc1ccc(Cn2c(=O)n(-c3cc(C)cc(C)c3)c(=O)c3oc4ccccc4c32)cc1	/	/	/	2	1
OC(COc1ccccc1)CN1CCN(CC(O)COc2ccccc2)CC1 (centres undefined)	-4	30*	-4	0	1
SMILES	D2 ag-1	D2 antagonist	D2 PAM-1	D2 PAM-2	D2 ag-2
O=C(COC(=O)c1ccc(O)cc1)Nc1ccc(OC(F)F)cc1	-1	32*	1	1	2
O=C(Nc1nc2n(n1)C(c1ccccc1)C=C(c1ccccc1)N2)c1ccccc1 (centres undefined)	/	/	/	9	-2
Cc1cccc(C(=O)Nc2cccc(C(=O)N/N=C/c3ccc4c(c3)OCO4)c2)c1	2	37*	-5	0	-1
CCOC(=O)C1(CC2CC2)CCN(Cc2ccc(C(=O)OC)cc2)CC1	-2	72*	-14	-23	0
COc1cc(C2C(=O)N(C3CCCCCC3)CC(=O)N2CCC2=CCCCC2)ccc1OC(C)C (centres undefined)	/	/	/	9	1
O=C(Cn1c(=O)c2cccn2c2cccnc21)NCCCN1CCN(c2ccc(F)cc2)CC1	1	54*	-54	-27	20
Cn1c(CN2CCCCC2)nc2cc(NC(=O)c3ccccc3)ccc21	?	36*	-3	-21	34*
COc1ccccc1CN1C[C@@H]2C[C@@H](c3ccccc3C)N3CCC[C@@]23C1=O	-5	-3	-10	-2	-1
Cc1nc(N2CCN(Cc3ccc4c(c3)OCO4)CC2)c2cc(-c3ccccc3)sc2n1	5	4	-9	-11	1
O=C1C=C(c2ccccc2)OC2(CCCC2)O1	-3	-2	-3	38*	0
COc1ccc2c(c1)C=C(CN1CCC(CO)(CCc3ccccc3)CC1)CO2	-1	31*	-18	-24	1
CCCCN1CC(c2nc3ccccc3n2CCCCOc2ccccc2C)CC1=O (centres undefined)	/	/	/	1	1
CCOC(=O)CSc1nnc(CNC(=O)c2cccc(C)c2)n1C	?	35*	0	4	0
Cc1nc(N2CCc3ccccc3C2)[nH]c(=O)c1Cc1ccccc1	0	12	1	5	1
COc1ccc(NC(=O)c2c(NCc3ccc(C)o3)sc3c2CCCCC3)c(OC)c1	/	/	/	13	/
COC(=O)c1c(CSc2ccc(Cl)cc2)noc1C(=O)NCc1ccco1	3	38*	-12	-20	0
COC(=O)c1ccc(OCC2c3cc(OC)c(OC)cc3CCN2C(=O)c2ccccc2F)cc1 (centres undefined)	/	/	/	10	/
COc1ccc(C)cc1N/C(N)=N/c1nc(C)cc(C)n1	-4	-7	-17	-3	6
Cc1ccc(-c2csc(-c3cc4c([nH]c3=O)CC(c3ccccc3)CC4=O)n2)cc1 (centres undefined)	/	/	/	5	2
COc1ccc(Cl)cc1NC(=O)c1noc2c1CCCC2	-6	31*	-4	18	1
CCC(=O)N1CCc2cc(S(=O)(=O)N(C)c3cccc(C)c3)ccc21	/	/	/	-20	0
Cc1c(C)n(O)c2ccc3nonc3c12	-2	41*	1	9	1
O=C(Nc1ccc(NC(=O)C2CC2)cn1)c1ccccc1	4	36*	1	4	1
Cc1ccc(CSc2nc3ccc(NC(=O)COc4ccccc4)cc3s2)cc1	/	/	/	13	1
COc1ccc(Br)cc1CNC(=O)c1nn(-c2ccc(C)cc2)c(=O)c2c1c1ccccc1n2C	/	/	/	-8	-1
CC(=O)N1CCCc2ccc(NC(=O)c3ccc(OC(C)C)cc3)cc21	/	/	/	-17	0
Cc1cn2c(=O)cc(COC(=O)COc3ccccc3C)nc2s1	/	/	/	9	-1

Source: PubChem BioAssay (National Center for Advancing Translational Sciences (NCATS))
